Records with an inconclusive call do not appear. The source made the active and inactive calls. The call rests on the fitted dose curve; in most records, active means well fitted curve in the direction sought with a large enough effect; inconclusive means small, poorly fitted or top-dose-only effect, or another doubt; inactive means no such curve, though single readings can be large; an effect the other way counts as inactive or inconclusive.
Legend:
[1] = Quantitative High-Throughput drug screen in 47 multiple myeloma cell lines against the NCATS MIPE library collection: JJN3_DSMZ cell viability assay (AID 1918966; further: nearly all actives have a fitted effect of over 50% in size)
Method in brief: (§1)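 Inhibition of cell viability is measured here. Each line was plated at 500 cells per well, treated with MIPE 4.0 drugs, kept 48 hours at 37C, then assayed for ATP content by CellTiter-Glo luminescence.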

[2] = Quantitative High-Throughput drug screen in 47 multiple myeloma cell lines against the NCATS MIPE library collection: H1112_PLB cell viability assay (AID 1918967; further: nearly all actives have a fitted effect of over 30% in size)
Method in brief: as §1

[3] = Quantitative High-Throughput drug screen in 47 multiple myeloma cell lines against the NCATS MIPE library collection: OCIMY1_PLB cell viability assay (AID 1918979); further: nearly all actives have a fitted effect of over 35% in size
Method in brief: (§2)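 ATP-based luminescence (CellTiter-Glo, 5 min RT incubation) quantified surviving cells following two days' treatment with MIPE 4.0 agents at 37 °C, 5% CO2.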

[4] = Quantitative High-Throughput drug screen in 47 multiple myeloma cell lines against the NCATS MIPE library collection: MM1S_ATCC cell viability assay (AID 1918980); further: nearly all actives have a fitted effect of over 45% in size
Method in brief: as §2

[5] = Quantitative High-Throughput drug screen in 47 multiple myeloma cell lines against the NCATS MIPE library collection: LP1_DSMZ cell viability assay (AID 1918982); further: nearly all actives have a fitted effect of over 35% in size
Method in brief: as §2

[6] = Quantitative High-Throughput drug screen in 47 multiple myeloma cell lines against the NCATS MIPE library collection: KMS28PE_JCRB cell viability assay (AID 1918983); further: nearly all actives have a fitted effect of over 35% in size
Method in brief: as §2

[7] = Quantitative High-Throughput drug screen in 47 multiple myeloma cell lines against the NCATS MIPE library collection: KMS34_JCRB cell viability assay (AID 1918985); further: nearly all actives have a fitted effect of over 40% in size
Method in brief: as §2

[8] = Quantitative High-Throughput drug screen in 47 multiple myeloma cell lines against the NCATS MIPE library collection: KMS27_JCRB cell viability assay (AID 1918970); conditions: KMS27 myeloma cells, CellTiter-Glo ATP viability, 48 h; viability (% of DMSO): at 45.8 µM (top of the series); further: nearly all actives have a fitted effect of over 30% in size
Method in brief: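 CellTiter-Glo luminescence after 48 h drug exposure at 37 °C; 500 cells/well, 1536-well format, pin-tool compound addition; DMSO = 100%, media-only = 0% viability.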

[9] = Quantitative High-Throughput drug screen in 47 multiple myeloma cell lines against the NCATS MIPE library collection: KMS26_JCRB cell viability assay (AID 1918975); further: nearly all actives have a fitted effect of over 45% in size
Method in brief: (§3)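 Approved and investigational drugs from MIPE 4.0 were added by pin tool to 500 cells per well. After 48 hours at 37C, ATP-based CellTiter-Glo luminescence indicated remaining viability.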

[10] = Quantitative High-Throughput drug screen in 47 multiple myeloma cell lines against the NCATS MIPE library collection: MOLP8_DSMZ cell viability assay (AID 1918977); further: nearly all actives have a fitted effect of over 45% in size
Method in brief: as §2

[11] = Quantitative High-Throughput drug screen in 47 multiple myeloma cell lines against the NCATS MIPE library collection: MM1R_ATCC cell viability assay (AID 1918981); further: nearly all actives have a fitted effect of over 35% in size
Method in brief: as §2

[12] = Quantitative High-Throughput drug screen in 47 multiple myeloma cell lines against the NCATS MIPE library collection: Karpas25_ECACC cell viability assay (AID 1918968; further: nearly all actives have a fitted effect of over 35% in size)
Method in brief: as §1

[13] = Quantitative High-Throughput drug screen in 47 multiple myeloma cell lines against the NCATS MIPE library collection: KMS12BM_JCRB cell viability assay (AID 1918971); further: nearly all actives have a fitted effect of over 35% in size
Method in brief: as §3

[14] = Quantitative High-Throughput drug screen in 47 multiple myeloma cell lines against the NCATS MIPE library collection: KMS12PE_JCRB cell viability assay (AID 1918972); further: nearly all actives have a fitted effect of over 30% in size
Method in brief: as §1

[15] = Quantitative High-Throughput drug screen in 47 multiple myeloma cell lines against the NCATS MIPE library collection: KMS21BM_JCRB cell viability assay (AID 1918974); conditions: ATP luminescence, 48 h; viability: at 45.8 µM (top of the series)
Method in brief: as §1

[16] = Quantitative High-Throughput drug screen in 47 multiple myeloma cell lines against the NCATS MIPE library collection: NCIH929_DSMZ cell viability assay (AID 1918978); further: nearly all actives have a fitted effect of over 35% in size
Method in brief: as §2

[17] = Quantitative High-Throughput drug screen in 47 multiple myeloma cell lines against the NCATS MIPE library collection: KMS20_JCRB cell viability assay (AID 1918973); further: nearly all actives have a fitted effect of over 45% in size
Method in brief: as §1

[18] = Quantitative High-Throughput drug screen in 47 multiple myeloma cell lines against the NCATS MIPE library collection: MMM1_PLB cell viability assay (AID 1918976); further: nearly all actives have a fitted effect of over 35% in size
Method in brief: as §2

[19] = Quantitative High-Throughput drug screen in 47 multiple myeloma cell lines against the NCATS MIPE library collection: L363_DSMZ cell viability assay (AID 1918984); conditions: L363 myeloma viability, CellTiter-Glo ATP luminescence, 48 h; viability (% of control): at 45.8 µM (top of the series); further: nearly all actives have a fitted effect of over 40% in size
Method in brief: as §2
Potency means the concentration at half of the fitted maximal effect.

C[C@@H](NC(=O)c1ncnc(N)c1Cl)c1ncc(C(=O)Nc2cc(C(F)(F)F)c(Cl)cn2)s1
active: Potency [1] 18.7 µM | Potency [2] 16.6 µM | Potency [3] 2.96 µM | Potency [4] 16.6 µM | Potency [5] 4.69 µM | Potency [6] 16.6 µM | Potency [7] 4.18 µM

Cc1nc2c([nH]1)CCN(C(=O)c1ccc(NC(=O)c3ccccc3-c3ccccc3)cc1)c1ccccc1-2
inactive: Potency [1] | Potency [2] | Potency [8] | Potency [9] | Potency [10] | Potency [4] | Potency [11] | Potency [6]

OCCn1cc(-c2ccc3c(c2)CCC3=NO)c(-c2ccncc2)n1
inactive: Potency [1] | Potency [13] | Potency [14] | Potency [3] | Potency [6] | Potency [7]
active: Potency [12] 23.5 µM | Potency [15] 8.33 µM | Potency [10] 66.2 nM | Potency [16] 20.9 µM | Potency [4] 26.4 µM

C[C@@H](O)[C@H]1C(=O)N2C(C(=O)OCOC(=O)C(C)(C)C)=C(SC3CN(C4=NCCS4)C3)[C@H](C)[C@H]12
inactive: Potency [2] | Potency [13] | Potency [9] | Potency [10] | Potency [5] | Potency [6]
active: Potency [1] 16.6 µM | Potency [11] 16.6 µM

CN(C)CCN(C)C(=O)c1ccc(NC(=O)Nc2ccc(-c3nc(N4CCOCC4)c4ccn(CC(F)(F)F)c4n3)cc2)cc1
active: Potency [1] 0.0372 µM | Potency [2] 3.32 µM | Potency [13] 0.209 µM | Potency [14] 0.132 µM | Potency [17] 0.0418 µM | Potency [9] 0.0526 µM | Potency [18] 0.0296 µM | Potency [10] 6.6 nM | Potency [16] 0.0083 µM | Potency [3] 7.43 µM | Potency [4] 0.0526 µM | Potency [11] 0.105 µM | Potency [5] 0.166 µM | Potency [6] 0.0469 µM | Potency [7] 0.372 µM

CCN1CCC(n2cc(CNc3cc(Cl)c4ncc(C#N)c(Nc5ccc(F)c(Cl)c5)c4c3)nn2)CC1
active: Potency [1] 20.9 µM | Potency [12] 18.7 µM | Potency [13] 9.35 µM | Potency [9] 8.33 µM | Potency [18] 14.8 µM | Potency [16] 20.9 µM | Potency [4] 16.6 µM | Potency [11] 8.33 µM | Potency [6] 7.43 µM | Potency [19] 4.69 µM

Cc1ccc(C(=O)N(CCCN)[C@@H](c2nc3cc(Cl)ccc3c(=O)n2Cc2ccccc2)C(C)C)cc1
inactive: Potency [7]
active: Potency [1] 18.7 µM | viability (% of DMSO) [8] 70.3% | Potency [9] 23.5 µM | Potency [18] 26.4 µM | Potency [16] 8.33 µM

CN(C)c1ccc(-c2nc3ncc(Cl)c(N4CCN(CC(=O)Nc5nccs5)CC4)c3[nH]2)cc1
inactive: Potency [16] | Potency [5] | Potency [19]
active: Potency [1] 18.7 µM | Potency [12] 2.64 µM | Potency [13] 4.18 µM | Potency [9] 5.9 µM | Potency [18] 9.35 µM | Potency [6] 5.26 µM | Potency [7] 2.96 µM

Cc1csc(-c2nnc(Nc3ccc(Oc4ncccc4-c4ccnc(N)n4)cc3)c3ccccc23)c1
active: Potency [1] 18.7 µM | Potency [14] 20.9 µM | Potency [15] 18.7 µM | Potency [3] 5.26 µM | Potency [4] 18.7 µM | Potency [11] 20.9 µM | Potency [5] 20.9 µM | Potency [19] 20.9 µM

CC1(COc2ccc3c(c2)ncn3-c2ccc3cccc(N4CCC(N)CC4)c3n2)COC1
active: Potency [1] 0.418 µM | Potency [2] 0.0083 µM | Potency [13] 11.8 µM | Potency [9] 14.8 µM | Potency [18] 1.48 µM | Potency [3] 1.48 µM | Potency [5] 1.18 µM | Potency [6] 0.59 µM | Potency [7] 1.05 µM

CC(C)CN(C[C@H](O)[C@H](Cc1ccccc1)NC(=O)O[C@H]1CCOC1)S(=O)(=O)c1ccc(N)cc1
active: Potency [1] 1.87 µM | Potency [2] 18.7 µM | Potency [17] 16.6 µM | Potency [9] 8.33 µM | Potency [4] 16.6 µM | Potency [11] 16.6 µM
inactive: Potency [8] | Potency [10] | Potency [3] | Potency [7]

O[C@@H](COc1cccc2ncccc12)CN1CCN(C2c3ccccc3[C@@H]3[C@H](c4ccccc42)C3(F)F)CC1 (some centres undefined)
inactive: Potency [14]
active: Potency [1] 14.8 µM | Potency [13] 23.5 µM | Potency [9] 20.9 µM | Potency [18] 26.4 µM | Potency [10] 23500 nM | Potency [6] 23.5 µM

N=C1SC(=Cc2ccc(-c3ccc4c(c3)C(=O)NC4=O)o2)C(=O)N1c1ccc(Br)cc1
inactive: Potency [2] | Potency [8] | Potency [19]
active: Potency [1] 2.96 µM | Potency [13] 4.18 µM | Potency [9] 4.18 µM | Potency [18] 3.32 µM | Potency [10] 3720 nM | Potency [3] 4.18 µM | Potency [4] 26.4 µM | Potency [11] 4.18 µM | Potency [5] 2.96 µM | Potency [6] 4.69 µM | Potency [7] 2.64 µM

CN(C)CCCNC(=O)c1ccc(-c2cc(O)c3ncccc3c2)cc1
active: Potency [1] 20.9 µM | Potency [12] 18.7 µM | Potency [13] 9.35 µM | Potency [14] 20.9 µM | Potency [5] 8.33 µM | Potency [6] 9.35 µM | Potency [19] 20.9 µM

Cn1c(=O)c(-c2c(Cl)cccc2Cl)cc2cnc(Nc3cccc(C(=O)O)c3)nc21
inactive: Potency [12] | Potency [16]
active: Potency [1] 4.18 µM | Potency [8] 526 nM | Potency [15] 0.0833 µM | Potency [9] 3.32 µM | Potency [10] 2090 nM | Potency [11] 9.35 µM | Potency [6] 5.26 µM | Potency [19] 0.59 µM

Nc1ccc(-c2ccc3ncc4ccc(=O)n(-c5cccc(C(F)(F)F)c5)c4c3c2)cn1
active: Potency [1] 0.0235 µM | Potency [2] 0.0469 µM | Potency [13] 0.0105 µM | Potency [9] 0.0296 µM | Potency [18] 0.0066 µM | Potency [10] 5.9 nM | Potency [4] 0.0105 µM | Potency [6] 0.0166 µM | Potency [7] 0.0066 µM

Reference: PubChem BioAssay (NCATS)
